Among all 5,500 compounds or so, about 2,000 (36%) were called active. About 18% were inconclusive and are not listed. Rule as the data show it: active = normalized growth mostly below about 0.91 (no sharp cut-off); inconclusive = no clear call, values can overlap the other calls; inactive = mostly above about 0.92. The list shows a part of the results.
Assay: chemical genetic growth profiling, strain panel (AID 1159580);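 also: tested at 20 µM; growth read once vehicle control cultures reached saturation at 30 °C; 1 = growth at the plate median or of vehicle wells; lower values mean less growth of the strain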
Conditions: S. cerevisiae deletion strains, growth OD

Measured: normalized growth

CCn1cc(C(=O)O)c(=O)c2ccc(Cc3ccccc3)nc21
inactive: locus YAL013W, strain DEP1, stronger effect = lower value 1.03 | locus YAL040C, strain CLN3, stronger effect = lower value 1 | locus YCL061C, strain MRC1 (second series), stronger effect = lower value 1.01 | locus YDR363W, strain ESC2, stronger effect = lower value 1.01 | locus YER002W, strain NOP16, stronger effect = lower value 0.964 | locus YGR078C, strain PAC10, stronger effect = lower value 0.971 | locus YJR075W, strain HOC1, stronger effect = lower value 1.02 | locus YMR263W, strain SAP30, stronger effect = lower value 1 | locus YMR307W, strain GAS1, stronger effect = lower value 1 | locus YNL128W, strain TEP1, stronger effect = lower value 0.988 | locus YNL153C, strain GIM3, stronger effect = lower value 0.923 | locus YNL175C, strain NOP13, stronger effect = lower value 0.972 | locus YNL197C, strain WHI3, stronger effect = lower value 0.942 | locus YNL224C, strain SQS1, stronger effect = lower value 0.965 | locus YNL322C, strain KRE1, stronger effect = lower value 0.991 | locus YOR083W, strain WHI5 (second series), stronger effect = lower value 1.09 | locus YPL241C, strain CIN2, stronger effect = lower value 1.01

Reference: PubChem BioAssay AID1159580 (chemical genetic matrix, 2015)
